Sampled rows, rich in hits. Any-hit rate of the full collection: about 4.7%.
TRHR PAM – allosteric enhancers of human TRH receptor | enhancement, % at 2 µM | TRHR cells, fluo-8 calcium fluorescence, EC20 TRH enhancement | 360,000 compounds, 0.66% hits; in the data active means enhancement above about 30%; further: 0% is about no effect
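TRHR-expressing cells loaded with fluo-8 calcium dye were read kinetically (ex 480/em 530) during compound addition, then stimulated with an EC20 of TRH (10 nM final). Enhancement of the Gq-mediated intracellular calcium response was scored.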
D1 PAM – human D1 dopamine receptor positive modulation; P21728; HEK293 TREx D1 cells, calcium flux, dopamine EC20 potentiation; potentiation, % at 10 µM; AID 504651; 360,000 compounds, 0.036% hits; in the data active means potentiation above about 30%; further: 0% is about no effect
Target sequence (P21728 whole entry, looked up): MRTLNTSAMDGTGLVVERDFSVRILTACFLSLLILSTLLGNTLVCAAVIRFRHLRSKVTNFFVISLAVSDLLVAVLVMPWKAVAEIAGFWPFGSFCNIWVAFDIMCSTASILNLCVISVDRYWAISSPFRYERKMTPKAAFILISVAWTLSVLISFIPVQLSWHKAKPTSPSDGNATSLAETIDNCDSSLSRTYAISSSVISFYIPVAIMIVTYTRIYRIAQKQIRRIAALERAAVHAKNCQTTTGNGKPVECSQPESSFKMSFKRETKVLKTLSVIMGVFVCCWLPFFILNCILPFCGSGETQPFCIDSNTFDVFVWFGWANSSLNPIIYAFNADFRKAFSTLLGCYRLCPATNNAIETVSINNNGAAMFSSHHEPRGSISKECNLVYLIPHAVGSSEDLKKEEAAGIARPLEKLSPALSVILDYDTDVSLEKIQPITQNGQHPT
D1 antag – antagonists of human D1 dopamine receptor | P21728 | AID 504652 | activity change, negative = inhibition, % at 10 µM | 360,000 compounds, 3.2% hits | HEK293 TREx D1 cells, calcium flux, dopamine EC80; active compounds read low; in the data active means activity change below about -30%; further: on the % scale 0 is the no-effect control and ±100 the full control effect
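HEK293 T-REx cells expressing inducible, force-coupled D1 receptor; no-wash Ca dye, 30–90 min RT. Cmpd → 180 s read at 1 Hz → EC80 DA → 180 s read.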
D1 ag – agonists of human D1 dopamine receptor; P21728; HEK293 T-REx D1 cells, calcium flux, agonist mode; activation, % at 2 µM; 360,000 compounds, 1% hits; further: 0% is about no effect
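Tetracycline-induced HEK293 TREx D1 cells, force-coupled to calcium signalling, were dye-loaded with a no-wash calcium kit. Compound was pin-added after a 10 s baseline. Fluorescence was read kinetically at 1 cycle/s for 180 s, with calcium rises flagged as agonism.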
TRHR ag – activates the human TRH receptor. P34981. TRHR cells, calcium flux fluo-8, FDSS agonist mode. activation, % at 2 µM. 360,000 compounds, 0.18% hits. AID 493084; further: 0% is about no effect
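Fluo-8-loaded TRHR cells; 10 s baseline, compound added, kinetic Ca2+ fluorescence read 1/s, agonist mode.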
* marks the source's active call; other numbers are inactive results; x = no result shown. Unless noted, no stated cut-off is given here; in the data, active means activation above about 30%; inactive means the rest.

SMILES	TRHR PAM	D1 PAM	D1 antag	D1 ag	TRHR ag
S=C(NCCCc1ccccc1)NC1CCCCC1	-3	-5	-1	32*	2
O=C(NCCCN1CCN(c2cccc(Cl)c2)CC1)c1ccc2nc(Cc3ccccc3)oc2c1	1	-5	-33*	18	1
Cc1cccc(-c2nc(CCNC(=O)c3ccccc3Br)cs2)c1	-7	-6	-39*	3	-1
O=C(CCNS(=O)(=O)c1cccs1)Nc1ccccc1F	-1	6	3	1	0
NC(=O)NC(c1ccccc1)c1ccccc1	-5	35*	x	185*	1
COc1ccc(Cl)cc1NC(=O)CN(c1cccc(C)c1C)S(=O)(=O)c1ccccc1	-4	0	-2	9	1
COc1ccc(C(CNC(=O)c2ccc(OCc3c(C)noc3C)cc2)N2CCCC2)cc1 (centres undefined)	1	-3	-4	14	2
O=C(NCc1ccncc1)Nc1cccc([N+](=O)[O-])c1	-3	-4	-7	8	1
COc1ccccc1CNC(=O)c1cn(C)c2ccc(S(=O)(=O)N(C)C3CCCCC3)cc2c1=O	3	15	-37*	4	0
Cc1ccc(OCCSc2nc3ccccc3n2CC(=O)N2CCCCC2)cc1C	-6	1	16	8	-1
CN1CCN(C(=O)c2ccc(COc3ccc(Cl)cc3Cl)cc2)CC1	3	-9	-55*	26	3
COc1ccc(C)cc1NC(=O)NC1CCCc2ccccc21 (centres undefined)	2	-1	1	2	0
CCOC(=O)C1CCN(C(=O)Cn2c(-c3cccs3)cc3cc(Cl)ccc32)CC1	5	-2	-26	1	0
COC(=O)[C@@H](NC(=O)N1CCN(C(=O)C2COc3ccccc3O2)CC1)C(C)C (some centres undefined)	-9	-2	24	2	0
CNC(=O)c1c(NC(=O)c2ccc(S(=O)(=O)N3CC(C)OC(C)C3)cc2)sc2c1CCN(C(C)C)C2 (centres undefined)	5	-5	13	6	2
Cc1ccccc1-c1noc(-c2cc3ccccc3oc2=O)n1	-1	-3	-3	2	0
O=C(Nc1cccc(OCc2cc(=O)n3c4c(sc3n2)CCCC4)c1)c1ccc(F)cc1	4	-6	-31*	-1	-2
O=C(c1cc(-c2ccc(Cl)c(Cl)c2)on1)N1CCN(c2ccccc2)CC1	-5	-7	-31*	6	0
Cc1nc(-c2ccc(F)cc2)c(CC(=O)N(C)CC(=O)Nc2ccccc2Cl)s1	-6	2	4	1	0
CCOc1ccc(/C=N/NC(=O)C(O)c2ccccc2)c(O)c1 (centres undefined)	-8	-2	-33*	0	0
O=c1c2nccnc2[nH]c(=S)n1Cc1ccccc1	5	0	7	6	0
CCCc1cc(=O)[nH]c(SCC(=O)N2CC3(C)CC2CC(C)(C)C3)n1 (centres undefined)	-3	x	-47*	2	0
CCCCCCCN1CCN=C1N(C)C	-2	-5	-35*	0	0
CCN(CC(=O)NC1CCS(=O)(=O)C1)c1ccc([N+](=O)[O-])cc1C#N (centres undefined)	5	-3	-31*	2	0
Cc1c(C(=O)NCC2COc3ccccc3O2)oc2ccc(S(=O)(=O)N3CC(C)CC(C)C3)cc12 (centres undefined)	-1	-3	-31*	3	1
SMILES	TRHR PAM	D1 PAM	D1 antag	D1 ag	TRHR ag
CCOC(=O)c1sc(NC(=O)c2ccc(C)s2)cc1C	4	-6	25	-1	0
CC(=O)NS(=O)(=O)c1ccc(NC(=O)CCC(=O)Oc2ccc(C)cc2)cc1	-7	2	9	3	1
Clc1ccc(-c2nnc(-c3ccccc3)o2)cn1	8	-4	13	1	0
O=C(NNC(=O)c1cccs1)c1ccc(F)cc1	36*	-2	-13	4	0
O=S(=O)(c1ccc(Cl)cc1)n1ccc2cccnc21	1	-4	-36*	-2	-1
COC(=O)NNC(=O)c1ccccc1OC	-1	-5	-7	1	-2
CCOc1cccc(NC(=O)c2ccc(S(=O)(=O)N(C)C)cc2)c1	-5	-12	-43*	4	0
COc1ccc(C(=O)Nc2nc3cc4c(cc3s2)OCCO4)c(OC)c1	1	1	1	2	1
CCOC(=O)CCCn1c(C)nc(=O)c(-c2ccccc2)c1C	-1	-3	-34*	0	1
Cc1ccn2c(-c3csc(NCc4ccco4)n3)c(C)nc2c1	-2	-11	-42*	8	0
CN(CC(=O)Nc1ccc(F)cc1)C(=O)COc1ccccc1Cc1ccccc1	-1	-3	-85*	23	-1
COc1ccc(CNC(=O)c2cc3c(s2)-c2c(C)cccc2OC3)cc1	-3	-6	-7	4	1
Cc1ccc(S(=O)(=O)/N=C2/NC(=O)/C(=C/c3cccnc3)S2)cc1	6	2	-35*	3	0
COCCCNC(=O)/C(C#N)=C/c1c(N2CCN(C)CC2)nc2ccccn2c1=O	-2	-4	4	2	1
CC(C)N1C(=O)C(O)(C2COC(C)(C)CC2=O)c2ccccc21 (centres undefined)	33*	5	4	1	0
OCCCc1nc2n(n1)C(c1cccs1)C=C(c1ccc(Br)cc1)N2 (centres undefined)	-3	4	4	40*	45*
CS(=O)(=O)N1CCc2cc(C(=O)N3CCN(c4ccc(F)cc4)CC3)ccc21	5	10	1	-1	-1
CCOC(=O)c1ccc(NC(=O)c2c(-c3c(F)cccc3Cl)noc2C)cc1	2	-4	-11	10	3
COc1cc2c(cc1OC)C(c1cccs1)N(C(=O)C(C)C)CC2 (centres undefined)	-4	-11	-78*	-1	-1
Cc1nnc(C)n1/N=C/c1c(O)ccc2ccccc12	3	-1	-7	2	1
Cc1cccc(OCCCCn2c(C3CC(=O)N(c4ccccc4Cl)C3)nc3ccccc32)c1 (centres undefined)	33*	-3	-1	25	1
COc1cc(CNC2CCCC2)cc(Cl)c1OCc1ccc(F)cc1	-6	-6	4	32*	3
O=Cc1c(NCc2cccc(F)c2)c2ccccc2[nH]c1=O	-2	-1	-24	4	0
Nc1nc(CN2CCN(c3ccccc3F)CC2)nc(Nc2ccccc2)n1	0	1	-3	1	0
CSc1nc(-c2ccco2)cc(C(F)(F)F)c1C#N	0	0	1	5	1
CCOc1ccc(NC(=O)Cn2c(=O)nc(-c3ccccc3)c3ccccc32)cc1	-1	0	15	3	0

Compound activity as filed in PubChem BioAssay.
